In the OligoGym collection:

target: FAM55C; assay: pooled miR-30 sensor sort-seq; sequence = guide strand; settings: shRNA
Also: reference of the scale not given here.

Q: For TATAATATCGTAGCATTCTTTA, which sensor-assay potency score (higher = more potent) is on record?
A: -1.01

Q: Which sensor-assay potency score (higher = more potent) does the source give for AAACACTCTACTACCAACCAAA here?
A: -0.932

Q: How did the sensor-assay potency score (higher = more potent) turn out when TTCAAGATGACAAAGTAGCTGG was run?
A: 0.358

Q: TTTATCTTCCTGTAAGCGCTGA was tested. Which sensor-assay potency score (higher = more potent) did it give?
A: 0.412

Q: TTTCTTTGTAAGCACTCTGTAA was tested. Which sensor-assay potency score (higher = more potent) did it give?
A: -0.921

Q: With TTAGTTTCTTTTATTCTCCTGG as the sequence, how does the sensor-assay potency score (higher = more potent) read?
A: 0.337

Q: For TAGTTTCAGAAATTCTTCCTGA, which sensor-assay potency score (higher = more potent) is on record?
A: 0.381

Q: With TAAGCTACAAACACTCTACTAC as the sequence, how does the sensor-assay potency score (higher = more potent) read?
A: 0.449

Q: How did the sensor-assay potency score (higher = more potent) turn out when TTAAACTCCACTAAATCTGGAA was run?
A: -0.0245

Q: How did the sensor-assay potency score (higher = more potent) turn out when TTACACAAAAGTCAATTCCTAA was run?
A: -0.448

Q: How did the sensor-assay potency score (higher = more potent) turn out when TTTGGTTTGAAGCAGAACCAGG was run?
A: -1.09

Q: How did the sensor-assay potency score (higher = more potent) turn out when TTGAGATAGTTCTAGACTGTTA was run?
A: -0.125

target: FAM57A; assay: as above; settings: shRNA

Q: How did the sensor-assay potency score (higher = more potent) turn out when TAGGAAGTTTCGAAGAGTGAGG was run?
A: -0.893

Q: With ATCATCACGCAGTCGGTGCGGC as the sequence, how does the sensor-assay potency score (higher = more potent) read?
A: -0.575

Q: Which sensor-assay potency score (higher = more potent) does the source give for TTGGAGCAGGCTTAGTCCCTGC here?
A: -0.863

Q: Which sensor-assay potency score (higher = more potent) does the source give for TTTAGCTGAATCAGAACCCTGC here?
A: 0.947

Q: TTCGACTTAGGAAGTTTCGAAG was tested. Which sensor-assay potency score (higher = more potent) did it give?
A: -0.637

Q: How did the sensor-assay potency score (higher = more potent) turn out when TTGGGGAGTGTCAAAGAGCCGG was run?
A: -1.25

Q: How did the sensor-assay potency score (higher = more potent) turn out when TAGGACCAGTACATGAAGGGGA was run?
A: 0.407

Q: With TTGCAGTAGAATGGGATGCTGA as the sequence, how does the sensor-assay potency score (higher = more potent) read?
A: -0.668

Q: With TGATGTGTGATCATGAGGCGGT as the sequence, how does the sensor-assay potency score (higher = more potent) read?
A: 0.245

Q: How did the sensor-assay potency score (higher = more potent) turn out when TTTCGACTTAGGAAGTTTCGAA was run?
A: -0.112

Q: For TGCACCGAGGAAACCAGCCTGG, which sensor-assay potency score (higher = more potent) is on record?
A: -1.21

Q: How did the sensor-assay potency score (higher = more potent) turn out when ATCACGTCGTCGCAGGAGCGAA was run?
A: -1.8

target: FAM58A; assay: as above; settings: shRNA

Q: How did the sensor-assay potency score (higher = more potent) turn out when TAGGGATTCAGTCTCATCGATT was run?
A: -1.22

Q: Which sensor-assay potency score (higher = more potent) does the source give for ATTGATGATGTCACGAGTCCGC here?
A: -0.413

Q: With ATCGATTTCATGACTTTCCTTT as the sequence, how does the sensor-assay potency score (higher = more potent) read?
A: 0.417

Q: With TCTCGCAAAAGAACTTATGGTA as the sequence, how does the sensor-assay potency score (higher = more potent) read?
A: -0.0793

Q: How did the sensor-assay potency score (higher = more potent) turn out when TTGGACACATTGATGATGTCAC was run?
A: -0.0439

Q: TTGTAGTCAAAGTCCTCTCAAA was tested. Which sensor-assay potency score (higher = more potent) did it give?
A: -0.91

Q: With TTGGTCTCGCAAAAGAACTTAT as the sequence, how does the sensor-assay potency score (higher = more potent) read?
A: -0.839

Q: How did the sensor-assay potency score (higher = more potent) turn out when TTGATGATGTCACGAGTCCGCA was run?
A: -0.773

Q: With TTGGGTTAAAGTACCTGTTGGA as the sequence, how does the sensor-assay potency score (higher = more potent) read?
A: 0.579

Q: Which sensor-assay potency score (higher = more potent) does the source give for TTGAAGACATGGCAATCAGGTA here?
A: -0.548

Q: TATGGTAAATGGTGCAAGCAGT was tested. Which sensor-assay potency score (higher = more potent) did it give?
A: -0.754

Q: How did the sensor-assay potency score (higher = more potent) turn out when TAGTGGAGCAGGTACTTGTGTG was run?
A: -1.12
